For test [1], the target named is High affinity nerve growth factor receptor (Homo sapiens) (UniProt P04629). To be noted: at 1 µM.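 Further: each value is the mean percent inhibition of TRKA.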
The target in test [2] is BDNF/NT-3 growth factors receptor (Homo sapiens) (UniProt Q16620). The conditions noted are these: at 0.1 µM.
The target is the same in test [3]. The conditions noted are these: at 1 µM.
In test [4] the target is NT-3 growth factor receptor (Homo sapiens) (UniProt Q16288). The conditions noted are these: at 0.1 µM.
Chain of NT-3 growth factor receptor (Homo sapiens) (Q16288 32-839 limits assumed): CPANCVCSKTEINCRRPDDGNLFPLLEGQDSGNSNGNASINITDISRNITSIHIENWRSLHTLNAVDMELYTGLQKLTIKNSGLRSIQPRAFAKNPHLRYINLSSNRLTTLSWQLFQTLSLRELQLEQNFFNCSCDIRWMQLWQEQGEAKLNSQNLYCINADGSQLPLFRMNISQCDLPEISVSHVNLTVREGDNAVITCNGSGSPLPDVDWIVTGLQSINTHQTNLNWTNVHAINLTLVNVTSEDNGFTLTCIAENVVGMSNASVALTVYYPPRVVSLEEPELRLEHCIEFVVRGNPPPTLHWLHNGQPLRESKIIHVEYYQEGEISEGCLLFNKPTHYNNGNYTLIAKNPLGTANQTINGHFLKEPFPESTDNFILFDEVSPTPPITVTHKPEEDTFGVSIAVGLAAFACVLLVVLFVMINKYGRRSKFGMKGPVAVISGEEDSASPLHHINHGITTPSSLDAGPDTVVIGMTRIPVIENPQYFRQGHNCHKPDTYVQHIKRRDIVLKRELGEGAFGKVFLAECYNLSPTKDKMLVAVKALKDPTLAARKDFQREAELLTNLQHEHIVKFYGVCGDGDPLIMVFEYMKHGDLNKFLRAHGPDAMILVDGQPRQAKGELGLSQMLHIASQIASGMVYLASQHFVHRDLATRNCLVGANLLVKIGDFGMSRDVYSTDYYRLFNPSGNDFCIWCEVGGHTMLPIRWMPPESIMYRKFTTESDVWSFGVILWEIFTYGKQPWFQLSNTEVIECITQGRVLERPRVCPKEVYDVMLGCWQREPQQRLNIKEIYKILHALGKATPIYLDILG
The target is the same in test [5]. To be noted: at 1 µM.
Test [6] deals with T1, Tyrosine-protein kinase TXK (Homo sapiens) (UniProt P42681).
T1 sequence (whole entry): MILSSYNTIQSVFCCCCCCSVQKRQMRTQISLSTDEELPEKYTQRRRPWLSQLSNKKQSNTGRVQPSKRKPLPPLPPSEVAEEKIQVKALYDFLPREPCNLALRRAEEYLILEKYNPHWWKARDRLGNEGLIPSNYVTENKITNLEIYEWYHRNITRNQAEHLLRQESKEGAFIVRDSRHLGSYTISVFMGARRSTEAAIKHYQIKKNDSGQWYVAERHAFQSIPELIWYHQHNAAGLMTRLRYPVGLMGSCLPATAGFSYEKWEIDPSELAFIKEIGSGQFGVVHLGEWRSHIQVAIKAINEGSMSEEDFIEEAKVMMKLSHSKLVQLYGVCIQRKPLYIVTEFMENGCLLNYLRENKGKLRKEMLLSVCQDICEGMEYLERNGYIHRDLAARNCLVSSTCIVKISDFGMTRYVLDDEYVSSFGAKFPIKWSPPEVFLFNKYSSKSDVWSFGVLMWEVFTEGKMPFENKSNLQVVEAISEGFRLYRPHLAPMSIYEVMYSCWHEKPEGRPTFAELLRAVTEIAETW
The conditions noted are these: at 0.1 µM.

The target in test [7] is T1, Tyrosine-protein kinase TXK (Homo sapiens). The conditions noted are these: at 1 µM.
Test [8] deals with Non-receptor tyrosine-protein kinase TYK2 (Homo sapiens) (UniProt P29597). To be noted: at 0.1 µM.
In test [9] the target is T2, Dual specificity protein kinase TTK (Homo sapiens) (UniProt P33981).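 Further: reported figures are mean TTK inhibition at 1 µM.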
T2 sequence (whole entry): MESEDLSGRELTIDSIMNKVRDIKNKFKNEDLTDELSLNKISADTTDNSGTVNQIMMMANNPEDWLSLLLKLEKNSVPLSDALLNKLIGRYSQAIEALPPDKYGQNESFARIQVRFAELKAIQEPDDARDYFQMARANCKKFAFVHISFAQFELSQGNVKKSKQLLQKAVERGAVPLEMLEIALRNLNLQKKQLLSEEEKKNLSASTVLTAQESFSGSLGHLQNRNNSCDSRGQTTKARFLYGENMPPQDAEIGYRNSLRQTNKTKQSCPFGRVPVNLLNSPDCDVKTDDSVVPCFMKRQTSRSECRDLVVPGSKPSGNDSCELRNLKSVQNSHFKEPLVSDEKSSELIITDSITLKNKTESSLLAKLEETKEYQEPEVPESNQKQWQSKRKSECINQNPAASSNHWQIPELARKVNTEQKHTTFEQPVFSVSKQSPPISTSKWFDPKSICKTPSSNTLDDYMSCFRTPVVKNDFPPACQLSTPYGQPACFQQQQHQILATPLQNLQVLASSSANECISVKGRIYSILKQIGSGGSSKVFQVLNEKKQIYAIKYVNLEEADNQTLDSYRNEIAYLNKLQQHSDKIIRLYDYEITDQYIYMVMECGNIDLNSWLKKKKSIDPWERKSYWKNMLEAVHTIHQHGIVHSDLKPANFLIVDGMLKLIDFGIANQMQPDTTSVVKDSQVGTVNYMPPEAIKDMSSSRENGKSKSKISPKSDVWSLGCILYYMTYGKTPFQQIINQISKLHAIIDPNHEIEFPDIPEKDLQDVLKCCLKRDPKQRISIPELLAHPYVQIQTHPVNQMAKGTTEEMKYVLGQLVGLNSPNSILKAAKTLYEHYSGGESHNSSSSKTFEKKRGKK
To be noted: at 1 µM.

In test [10] the target is T3, Aurora kinase A (Homo sapiens) (UniProt O14965).
T3 sequence (whole entry): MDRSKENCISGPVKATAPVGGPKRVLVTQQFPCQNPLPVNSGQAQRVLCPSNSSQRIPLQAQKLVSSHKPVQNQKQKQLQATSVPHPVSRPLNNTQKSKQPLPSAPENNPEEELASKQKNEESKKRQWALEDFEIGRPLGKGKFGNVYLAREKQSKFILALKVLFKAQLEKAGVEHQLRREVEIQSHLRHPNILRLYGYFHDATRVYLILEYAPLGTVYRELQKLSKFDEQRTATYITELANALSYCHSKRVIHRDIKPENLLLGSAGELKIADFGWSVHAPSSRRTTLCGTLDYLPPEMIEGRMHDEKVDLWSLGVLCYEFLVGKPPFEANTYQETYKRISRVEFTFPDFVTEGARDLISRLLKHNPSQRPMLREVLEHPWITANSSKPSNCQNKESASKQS
The conditions noted are these: at 0.1 µM.

Test [11] deals with T3, Aurora kinase A (Homo sapiens). The conditions noted are these: at 1 µM.
In test [12] the target is Aurora kinase B (Homo sapiens) (UniProt Q96GD4). To be noted: at 0.1 µM.
Chain of Aurora kinase B (Homo sapiens) (Q96GD4 whole entry): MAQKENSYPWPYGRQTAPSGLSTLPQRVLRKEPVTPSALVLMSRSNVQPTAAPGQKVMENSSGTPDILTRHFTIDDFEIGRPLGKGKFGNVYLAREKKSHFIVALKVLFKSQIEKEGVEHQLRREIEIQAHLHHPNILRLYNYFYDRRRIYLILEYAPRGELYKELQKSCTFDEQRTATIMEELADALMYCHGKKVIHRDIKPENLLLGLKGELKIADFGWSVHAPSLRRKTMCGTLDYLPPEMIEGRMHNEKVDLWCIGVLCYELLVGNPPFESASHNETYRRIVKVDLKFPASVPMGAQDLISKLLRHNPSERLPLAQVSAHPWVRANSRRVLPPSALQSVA
Test [13] has the same target. The conditions noted are these: at 1 µM.
For test [14], the target named is T4, Aurora kinase C (Homo sapiens) (UniProt Q9UQB9).
T4 sequence (whole entry): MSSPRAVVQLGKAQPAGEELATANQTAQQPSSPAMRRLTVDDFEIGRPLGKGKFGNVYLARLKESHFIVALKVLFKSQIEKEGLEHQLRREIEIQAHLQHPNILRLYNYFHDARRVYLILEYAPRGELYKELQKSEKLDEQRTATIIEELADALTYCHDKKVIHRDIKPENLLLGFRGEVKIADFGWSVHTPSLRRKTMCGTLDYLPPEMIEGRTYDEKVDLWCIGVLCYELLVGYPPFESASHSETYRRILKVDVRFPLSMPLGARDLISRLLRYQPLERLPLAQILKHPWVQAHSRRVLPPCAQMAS
To be noted: at 0.1 µM.

Test [15] has as its target T4, Aurora kinase C (Homo sapiens). To be noted: at 1 µM.
Test [16] addresses Serine/threonine-protein kinase 10 (Homo sapiens) (UniProt O94804). The conditions noted are these: at 0.1 µM.
For test [17] the target is unchanged. The conditions noted are these: at 1 µM.
Test [18] concerns the target T5, Mitogen-activated protein kinase kinase kinase kinase 2 (Homo sapiens) (UniProt Q12851).
T5 sequence (whole entry): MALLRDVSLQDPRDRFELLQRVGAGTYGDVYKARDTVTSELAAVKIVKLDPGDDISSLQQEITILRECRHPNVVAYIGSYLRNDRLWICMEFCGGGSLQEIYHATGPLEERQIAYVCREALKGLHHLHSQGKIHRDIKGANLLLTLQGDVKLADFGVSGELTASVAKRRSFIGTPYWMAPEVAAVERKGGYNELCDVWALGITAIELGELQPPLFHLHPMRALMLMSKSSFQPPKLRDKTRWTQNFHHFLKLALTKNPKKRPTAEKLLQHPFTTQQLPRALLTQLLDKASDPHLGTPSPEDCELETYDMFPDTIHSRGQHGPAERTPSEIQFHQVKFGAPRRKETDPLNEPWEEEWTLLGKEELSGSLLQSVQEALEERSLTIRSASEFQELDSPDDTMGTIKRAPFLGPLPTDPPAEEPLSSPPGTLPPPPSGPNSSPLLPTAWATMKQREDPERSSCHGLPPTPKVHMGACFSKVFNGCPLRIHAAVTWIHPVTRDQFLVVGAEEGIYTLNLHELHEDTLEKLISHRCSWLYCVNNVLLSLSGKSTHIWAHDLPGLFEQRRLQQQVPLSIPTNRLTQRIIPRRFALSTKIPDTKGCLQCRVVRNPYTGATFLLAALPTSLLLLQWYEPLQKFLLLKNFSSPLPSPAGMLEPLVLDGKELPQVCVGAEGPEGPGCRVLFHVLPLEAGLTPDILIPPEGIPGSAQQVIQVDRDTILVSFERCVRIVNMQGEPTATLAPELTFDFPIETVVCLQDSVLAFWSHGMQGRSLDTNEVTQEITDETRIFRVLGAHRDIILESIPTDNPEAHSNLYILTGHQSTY
To be noted: at 0.1 µM.

Test [19] deals with T5, Mitogen-activated protein kinase kinase kinase kinase 2 (Homo sapiens). The conditions noted are these: at 1 µM.
Test [20] concerns the target Mitogen-activated protein kinase kinase kinase kinase 4 (Homo sapiens) (UniProt O95819). The conditions noted are these: at 0.1 µM.

Structures are written as SMILES.

Chain of Serine/threonine-protein kinase 10 (Homo sapiens) (O94804 whole entry, looked up): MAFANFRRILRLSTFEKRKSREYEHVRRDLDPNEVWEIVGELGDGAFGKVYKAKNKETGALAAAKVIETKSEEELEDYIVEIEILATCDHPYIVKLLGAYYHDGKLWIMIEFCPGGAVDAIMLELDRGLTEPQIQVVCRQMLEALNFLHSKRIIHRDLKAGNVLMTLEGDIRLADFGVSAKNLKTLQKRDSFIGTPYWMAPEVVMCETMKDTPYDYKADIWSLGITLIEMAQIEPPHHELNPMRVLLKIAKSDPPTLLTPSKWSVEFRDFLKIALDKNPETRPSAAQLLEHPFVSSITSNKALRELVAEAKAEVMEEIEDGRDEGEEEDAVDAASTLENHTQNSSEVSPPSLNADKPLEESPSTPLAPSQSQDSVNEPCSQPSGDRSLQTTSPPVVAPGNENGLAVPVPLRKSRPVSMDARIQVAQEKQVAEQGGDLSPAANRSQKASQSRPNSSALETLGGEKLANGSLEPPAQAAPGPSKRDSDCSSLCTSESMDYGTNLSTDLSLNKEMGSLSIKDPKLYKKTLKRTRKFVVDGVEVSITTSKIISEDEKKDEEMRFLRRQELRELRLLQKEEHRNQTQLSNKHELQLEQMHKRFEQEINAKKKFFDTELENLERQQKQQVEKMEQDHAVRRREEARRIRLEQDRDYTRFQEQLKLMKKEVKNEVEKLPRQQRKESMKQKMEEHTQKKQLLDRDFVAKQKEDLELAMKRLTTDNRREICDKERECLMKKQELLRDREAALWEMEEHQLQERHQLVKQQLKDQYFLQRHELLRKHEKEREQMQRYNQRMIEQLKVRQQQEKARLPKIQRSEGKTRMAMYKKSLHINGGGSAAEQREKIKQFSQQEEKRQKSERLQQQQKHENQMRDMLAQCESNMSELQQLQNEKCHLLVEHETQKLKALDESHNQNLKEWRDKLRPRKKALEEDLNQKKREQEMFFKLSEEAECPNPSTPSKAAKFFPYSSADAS
Chain of Mitogen-activated protein kinase kinase kinase kinase 4 (Homo sapiens) (O95819 2-1239 limits assumed): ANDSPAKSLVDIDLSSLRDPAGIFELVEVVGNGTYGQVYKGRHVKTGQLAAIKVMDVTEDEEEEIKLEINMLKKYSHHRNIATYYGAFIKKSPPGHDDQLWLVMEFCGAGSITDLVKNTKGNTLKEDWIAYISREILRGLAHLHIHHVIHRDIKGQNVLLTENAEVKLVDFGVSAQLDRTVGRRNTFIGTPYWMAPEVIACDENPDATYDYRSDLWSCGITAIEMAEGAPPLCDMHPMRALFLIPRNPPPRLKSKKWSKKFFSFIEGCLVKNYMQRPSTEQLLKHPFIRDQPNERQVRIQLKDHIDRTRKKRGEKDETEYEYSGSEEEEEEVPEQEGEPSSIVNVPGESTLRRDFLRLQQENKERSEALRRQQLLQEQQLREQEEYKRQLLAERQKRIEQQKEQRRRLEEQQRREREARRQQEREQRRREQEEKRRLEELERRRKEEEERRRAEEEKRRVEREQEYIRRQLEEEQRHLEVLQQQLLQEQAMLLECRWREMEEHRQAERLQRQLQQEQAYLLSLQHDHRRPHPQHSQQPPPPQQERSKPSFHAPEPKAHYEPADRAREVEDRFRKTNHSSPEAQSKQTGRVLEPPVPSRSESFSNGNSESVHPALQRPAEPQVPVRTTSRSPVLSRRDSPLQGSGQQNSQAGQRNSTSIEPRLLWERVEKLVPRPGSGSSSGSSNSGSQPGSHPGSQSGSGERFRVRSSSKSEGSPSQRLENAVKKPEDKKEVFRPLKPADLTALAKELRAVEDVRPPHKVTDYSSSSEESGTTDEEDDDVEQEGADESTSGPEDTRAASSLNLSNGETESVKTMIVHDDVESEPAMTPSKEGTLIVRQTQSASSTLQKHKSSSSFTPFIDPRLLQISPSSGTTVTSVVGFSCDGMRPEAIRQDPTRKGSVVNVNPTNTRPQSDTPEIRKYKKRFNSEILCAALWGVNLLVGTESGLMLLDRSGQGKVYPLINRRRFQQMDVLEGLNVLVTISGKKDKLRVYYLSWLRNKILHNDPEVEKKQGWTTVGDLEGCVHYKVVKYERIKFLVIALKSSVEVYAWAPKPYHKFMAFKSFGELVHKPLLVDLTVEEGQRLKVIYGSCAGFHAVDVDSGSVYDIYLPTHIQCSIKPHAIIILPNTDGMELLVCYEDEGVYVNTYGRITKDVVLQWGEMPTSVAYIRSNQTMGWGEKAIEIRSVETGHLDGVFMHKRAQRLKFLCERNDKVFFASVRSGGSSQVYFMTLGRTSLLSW
Chain of High affinity nerve growth factor receptor (Homo sapiens) (P04629 33-796 limits assumed): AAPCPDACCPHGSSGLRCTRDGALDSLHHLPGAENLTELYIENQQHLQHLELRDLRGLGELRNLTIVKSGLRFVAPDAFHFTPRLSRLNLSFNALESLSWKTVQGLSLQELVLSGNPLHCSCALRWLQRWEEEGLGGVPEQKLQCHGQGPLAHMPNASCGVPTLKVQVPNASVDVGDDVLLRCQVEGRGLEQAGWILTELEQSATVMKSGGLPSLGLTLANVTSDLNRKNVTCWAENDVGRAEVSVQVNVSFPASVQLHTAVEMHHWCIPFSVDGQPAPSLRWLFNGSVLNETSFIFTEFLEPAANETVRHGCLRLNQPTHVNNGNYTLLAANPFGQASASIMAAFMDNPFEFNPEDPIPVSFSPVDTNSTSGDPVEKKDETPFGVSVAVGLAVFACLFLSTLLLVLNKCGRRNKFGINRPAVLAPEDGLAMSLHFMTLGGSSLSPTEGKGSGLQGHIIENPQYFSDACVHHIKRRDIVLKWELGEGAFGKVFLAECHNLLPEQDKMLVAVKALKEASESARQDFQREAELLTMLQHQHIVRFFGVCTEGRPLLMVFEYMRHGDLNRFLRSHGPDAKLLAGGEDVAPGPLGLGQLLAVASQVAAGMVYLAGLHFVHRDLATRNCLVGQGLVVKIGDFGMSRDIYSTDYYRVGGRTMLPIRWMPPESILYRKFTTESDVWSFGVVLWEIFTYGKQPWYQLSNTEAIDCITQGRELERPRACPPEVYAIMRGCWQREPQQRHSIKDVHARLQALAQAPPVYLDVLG
Chain of BDNF/NT-3 growth factors receptor (Homo sapiens) (Q16620 32-822 limits assumed): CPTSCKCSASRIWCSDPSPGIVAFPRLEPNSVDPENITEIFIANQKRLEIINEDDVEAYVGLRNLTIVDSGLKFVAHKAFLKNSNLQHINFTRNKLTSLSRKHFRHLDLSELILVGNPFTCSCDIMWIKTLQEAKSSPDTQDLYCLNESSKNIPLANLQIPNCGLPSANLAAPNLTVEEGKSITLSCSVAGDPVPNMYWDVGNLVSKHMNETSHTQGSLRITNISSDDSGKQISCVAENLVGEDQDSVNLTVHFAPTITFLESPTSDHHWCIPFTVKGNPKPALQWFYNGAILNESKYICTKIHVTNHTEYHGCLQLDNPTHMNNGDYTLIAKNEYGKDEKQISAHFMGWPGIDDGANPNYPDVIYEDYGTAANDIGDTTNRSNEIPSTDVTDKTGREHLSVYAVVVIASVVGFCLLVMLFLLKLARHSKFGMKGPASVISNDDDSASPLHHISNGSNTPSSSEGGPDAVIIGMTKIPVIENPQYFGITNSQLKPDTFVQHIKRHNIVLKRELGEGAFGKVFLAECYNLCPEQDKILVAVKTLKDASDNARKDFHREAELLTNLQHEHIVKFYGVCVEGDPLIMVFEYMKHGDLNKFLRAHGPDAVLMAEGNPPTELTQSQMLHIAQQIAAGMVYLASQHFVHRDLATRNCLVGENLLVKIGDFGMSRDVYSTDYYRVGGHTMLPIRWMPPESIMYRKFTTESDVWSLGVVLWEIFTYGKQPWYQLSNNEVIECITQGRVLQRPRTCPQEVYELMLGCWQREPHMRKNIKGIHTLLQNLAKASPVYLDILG

Usually inhibition stands for the relative decrease from the control value, in per cent. Take `O=C1Nc2ccccc2/C1=C/Nc1ccc2[nH]c(=O)[nH]c2c1`: the inhibition stood at 53.9% in test [1]; 26.2% in [2]; 72.7% in [3]; 26.2% in test [4]; 74.2% in test [5]; 6.68% in test [6]. Moreover, the inhibition was 7.08% in test [7]; -6.64% in test [8]; 38.8% in test [9]; 6.9% in test [10]; 52% in test [11]; 10.8% in [12]. Also, the inhibition in [13] was 44.7%; in [14] it was 9.06%; in test [15] it was 81.9%; in test [16] it was 8.73%; in test [17], 17%; in [18] it was 1.3%. Moreover, the inhibition is 15.2% in test [19] and 25.3% in test [20].

Turning to `CN1CCN(C(=O)c2ccc(NC(=O)Nc3ccc(N(C)c4ccnc(Nc5ccc(CS(C)(=O)=O)cc5)n4)cc3)cc2)CC1`, the inhibition came to 51% in test [1]; 5.61% in test [2]; 31.5% in [3]; 9.24% in test [4]; 36.9% in test [5]; 33.8% in test [6]. For the same molecule, the inhibition is 70.1% in test [7]; -4.74% in [8]; 8.24% in [9]; 84.3% in test [10]; 85.9% in [11]; 68.5% in test [12]. In addition, the inhibition in test [13] is 72.8%; in test [14], 88.4%; in test [15], 95.3%; in test [16], 26.3%; in test [17], 67.7%; in [18] it was 4.67%. Besides, the inhibition in test [19] was 32.7%; in [20], 13%.

Consider `NS(=O)(=O)c1ccc(Nc2cc(-c3cccc(O)c3)n[nH]2)cc1`, for which the inhibition came out at 10.5% in test [1]; 5.48% in [2]; 12.6% in test [3]; 5.55% in [4]; 14.4% in test [5]; 2.77% in [6]. Besides, the inhibition was 2.95% in [7]; -9.08% in [8]; 0.24% in test [9]; 3.17% in test [10]; 17.2% in test [11]; 9.52% in test [12]. Also, the inhibition is 19.4% in test [13]; 7.83% in [14]; 19.6% in [15]; 6.23% in [16]; 8.5% in test [17]; 2.13% in [18]. Also, the values for the inhibition in test [19] and in test [20] were 10.7% and 7.82%, respectively.

As for `COc1cc2ncn(-c3cc(OCc4ccccc4S(C)(=O)=O)c(C#N)s3)c2cc1OC`, the inhibition came to 18.8% in [1]; 15% in test [2]; 57.2% in [3]; 12.9% in [4]; 56.1% in [5]; 10.8% in test [6]. Moreover, the inhibition is 42.5% in test [7]; -7.35% in [8]; 11.1% in [9]; 12.4% in test [10]; 77.2% in test [11]; 28.2% in test [12]. In addition, the inhibition was found to be 73.6% in [13]; 17.7% in test [14]; 93.8% in test [15]; 35.5% in [16]; 71.7% in test [17]; 8.65% in test [18]. Moreover, the inhibition in test [19] was found to be 41.3%; in test [20], 57.5%.

For the molecule `CS(=O)(=O)Nc1cccc(-c2ccc3c(NC(=O)C4CC4)n[nH]c3c2)c1`, the inhibition in test [1] was 2.02%; in test [2] it was 0.05%; in test [3], 0.23%; in [4] it was -0.22%; in test [5], 5.08%; in test [6] it was -1.12%. Also, the inhibition came to 2.67% in test [7]; 0.85% in [8]; 5.01% in test [9]; 2.68% in test [10]; 12.4% in [11]; 1.84% in test [12]. The inhibition in test [13] is 3.58%; in test [14], 1.43%; in [15], 15.6%; in [16] it was 3.13%; in [17], 10.2%; in test [18] it was 1.94%. Besides, the inhibition turned out to be 2.98% in test [19] and 2.8% in test [20].

Consider `CN(C)CCCn1c(-c2nonc2N)nc2cnccc21`, for which the inhibition in [1] is 3.29%; in test [2] it was -0.15%; in test [3], 3.55%; in [4], -0.01%; in test [5] it was 3.2%; in [6] it was 3.61%. Moreover, the inhibition in test [7] is 4.3%; in test [8] it was -2.99%; in test [9] it was 0.63%; in test [10] it was 3.15%; in [11], 6.09%; in test [12], 3.93%. The inhibition in test [13] was 4.46%; in [14], 0.95%; in [15] it was 6.01%; in [16], 3.09%; in test [17] it was 6.11%; in test [18] it was 2.05%. Besides, the figures for the inhibition in test [19] and in test [20] were 4.37% and 5.05%, respectively.

Consider `COC(=O)Nc1nc2cc(Oc3ccc(NC(=O)Nc4cccc(Br)c4)cc3)ccc2[nH]1`, for which the inhibition in [1] came out at 55.6%; in test [2], 19.7%; in [3] it was 32.5%; in test [4], 20.9%; in [5], 38.8%; in [6], 2.73%. Also, the inhibition was found to be 4.17% in test [7]; 0.49% in test [8]; 8.12% in test [9]; 0.95% in test [10]; 7.48% in test [11]; 8.64% in test [12]. Moreover, the inhibition in [13] amounted to 21%; in [14], 11.4%; in test [15], 42.5%; in test [16] it was 20.5%; in test [17], 34.2%; in test [18], 3.41%. Besides, the inhibition in test [19] was determined as 10.2%; in [20] it was 3.09%.

Source of the values: ChEMBL document CHEMBL1961873, “Compounds: GSK PKIS; Assays: Nanosyn kinase panel” (2012).
